Results filed as inconclusive are left out. Entries that show only a call come without a potency. Calls of active or inactive are those of the source. Calls come from the whole dose curve; as a rule, active = well fitted cell-killing curve with a large enough effect; inconclusive = small, poorly fitted or top-dose-only effect, or effect the other way; inactive = no such curve, though single readings can be large or run the other way.
Assays:
[1] = Quantitative High-Throughput drug screen in 47 multiple myeloma cell lines against the NCATS MIPE library collection: OCIMY1_PLB cell viability assay (AID 1918979); note: nearly all actives have a fitted effect of over 35% in size; for viability: series mostly up to about 46 µM
In short: (§1)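 Inhibition of viability over 48 h was scored by ATP content (CellTiter-Glo) in 500-cell wells. Zero and full viability were defined by media-only and DMSO-only wells.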

[2] = Quantitative High-Throughput drug screen in 47 multiple myeloma cell lines against the NCATS MIPE library collection: MM1S_ATCC cell viability assay (AID 1918980); note: nearly all actives have a fitted effect of over 45% in size
In short: as §1

[3] = Quantitative High-Throughput drug screen in 47 multiple myeloma cell lines against the NCATS MIPE library collection: LP1_DSMZ cell viability assay (AID 1918982); note: nearly all actives have a fitted effect of over 35% in size
In short: as §1

[4] = Quantitative High-Throughput drug screen in 47 multiple myeloma cell lines against the NCATS MIPE library collection: OCIMY7_PLB cell viability assay (AID 1918987); note: nearly all actives have a fitted effect of over 65% in size
In short: as §1

[5] = Quantitative High-Throughput drug screen in 47 multiple myeloma cell lines against the NCATS MIPE library collection: OCIMY5_PLB cell viability assay (AID 1918988); note: nearly all actives have a fitted effect of over 65% in size
In short: as §1

[6] = Quantitative High-Throughput drug screen in 47 multiple myeloma cell lines against the NCATS MIPE library collection: MM1R_ATCC cell viability assay (AID 1918981); note: nearly all actives have a fitted effect of over 35% in size
In short: as §1

[7] = Quantitative High-Throughput drug screen in 47 multiple myeloma cell lines against the NCATS MIPE library collection: L363_DSMZ cell viability assay (AID 1918984); note: nearly all actives have a fitted effect of over 40% in size
In short: as §1

[8] = Quantitative High-Throughput drug screen in 47 multiple myeloma cell lines against the NCATS MIPE library collection: KMS34_JCRB cell viability assay (AID 1918985); note: nearly all actives have a fitted effect of over 40% in size
In short: as §1

[9] = Quantitative High-Throughput drug screen in 47 multiple myeloma cell lines against the NCATS MIPE library collection: OPM1_PLB cell viability assay (AID 1918989); note: nearly all actives have a fitted effect of over 40% in size
In short: as §1

[10] = Quantitative High-Throughput drug screen in 47 multiple myeloma cell lines against the NCATS MIPE library collection: KMS28PE_JCRB cell viability assay (AID 1918983); note: nearly all actives have a fitted effect of over 35% in size
In short: as §1
Potency is the fitted concentration of half-maximal effect.

For `Nc1nnc(-c2cccc(Cl)c2Cl)c(N)n1`, the Potency [1] was “inactive”, the Potency [2] was 11.8 µM (active) and the Potency [3] was “inactive”. The Potency [4] was 33.2 µM (active) and the Potency [5] was “inactive”.
With `COc1ccc2c(c1)c(CC(=O)O)c(C)n2C(=O)c1ccc(Cl)cc1` the Potency [1] was “inactive”, the Potency [2] was 18.7 µM (active) and the Potency [6] was “inactive”. The Potency [3] was “inactive”, the Potency [7] was 18.7 µM (active) and the Potency [8] was “inactive”. For the same compound, the Potency [4] was 13.2 µM (active) and the Potency [9] was “inactive”.
In the case of `CC(C)NCC(O)COc1ccc(CCOCC2CC2)cc1` (stereo unspecified), the Potency [1] is reported as “inactive”, the Potency [2] is reported as 16.6 µM (active) and the Potency [6] is reported as “inactive”. The Potency [3] was “inactive”, the Potency [10] was “inactive” and the Potency [7] was “inactive”. The Potency [8] was 5.9 µM (active) and the Potency [5] was “inactive”.
With `CCCCc1oc2ccccc2c1C(=O)c1cc(I)c(OCCN(CC)CC)c(I)c1` the Potency [1] was 26.4 µM (active), the Potency [2] was 2.35 µM (active) and the Potency [6] was 18.7 µM (active). For the same compound, the Potency [8] was 11.8 µM (active), the Potency [4] was 18.7 µM (active) and the Potency [5] was 16.6 µM (active).
In the case of `COc1cc2nc(N(C)CCCNC(=O)C3CCCO3)nc(N)c2cc1OC` (stereo unspecified), the Potency [2] is reported as “inactive”.
In the case of `Cc1ccc(-c2cc(C(F)(F)F)nn2-c2ccc(S(N)(=O)=O)cc2)cc1`, the Potency [1] is reported as “inactive”, the Potency [2] is reported as 20.9 µM (active) and the Potency [6] is reported as 8.33 µM (active). The Potency [7] was “inactive”, the Potency [8] was 1.32 µM (active) and the Potency [4] was 20.9 µM (active). The Potency [5] was 20.9 µM (active).
For `N[C@@H](Cc1c[nH]c2ccc(O)cc12)C(=O)O`, the Potency [1] was “inactive”, the Potency [6] was “inactive” and the Potency [3] was “inactive”. For the same compound, the Potency [7] was “inactive”, the Potency [8] was “inactive” and the Potency [4] was “inactive”. The Potency [5] was “inactive”.
In the case of `CCOC(=O)c1ncn2c1CN(C)C(=O)c1cc(F)ccc1-2`, the Potency [1] is reported as “inactive”, the Potency [2] is reported as 18.7 µM (active) and the Potency [6] is reported as 18.7 µM (active). For the same compound, the Potency [3] was “inactive”, the Potency [10] was “inactive” and the Potency [5] was 20.9 µM (active). For the same compound, the Potency [9] was “inactive”.
For `CCC1(C)CC(=O)NC1=O` (stereo unspecified), the Potency [1] was “inactive”, the Potency [2] was “inactive” and the Potency [6] was “inactive”. For the same compound, the Potency [10] was “inactive”, the Potency [8] was “inactive” and the Potency [4] was “inactive”. The Potency [5] was “inactive” and the Potency [9] was “inactive”.
For `CC1(CN2CCC(n3c(=O)[nH]c4ccccc43)CC2)OCc2ccccc2-n2cccc21` (stereo unspecified), the Potency [1] was “inactive”, the Potency [2] was 7.43 µM (active) and the Potency [6] was 2.64 µM (active). For the same compound, the Potency [10] was 14.8 µM (active) and the Potency [7] was “inactive”.
In the case of `Nc1nc2c(ncn2COC(CO)CO)c(=O)[nH]1`, the Potency [1] is reported as 18.7 µM (active), the Potency [6] is reported as 20.9 µM (active) and the Potency [3] is reported as 23.5 µM (active). For the same compound, the Potency [10] was 20.9 µM (active), the Potency [7] was 20.9 µM (active) and the Potency [8] was 23.5 µM (active). For the same compound, the Potency [4] was 2.64 µM (active) and the Potency [5] was 20.9 µM (active).
In the case of `CC(C)(Oc1ccc(C2CC2(Cl)Cl)cc1)C(=O)O` (stereo unspecified), the Potency [1] is reported as “inactive”, the Potency [2] is reported as 9.59 µM (active) and the Potency [6] is reported as 48.1 µM (active). For the same compound, the Potency [3] was “inactive”, the Potency [10] was “inactive” and the Potency [4] was “inactive”.
In the case of `Clc1ccccc1C(c1ccccc1)(c1ccccc1)n1ccnc1`, the Potency [1] is reported as “inactive” and the Potency [4] is reported as 18.7 µM (active).
For `COc1ccc2[nH]cc(CCNC(C)=O)c2c1`, the Potency [1] was “inactive”, the Potency [2] was 0.372 µM (active) and the Potency [6] was 5.26 µM (active). For the same compound, the Potency [10] was “inactive” and the Potency [4] was “inactive”.
For `O=C(c1ccc(OCCN2CCCCC2)cc1)c1c(-c2ccc(O)cc2)sc2cc(O)ccc12`, the Potency [1] was “inactive”, the Potency [5] was 18.7 µM (active) and the Potency [9] was 5.9 µM (active).
For `Clc1ccc2c(c1)C(N1CCNCC1)=Nc1ccccc1O2`, the Potency [1] was “inactive”, the Potency [2] was 7.43 µM (active) and the Potency [10] was 18.7 µM (active). For the same compound, the Potency [7] was “inactive”, the Potency [8] was 18.7 µM (active) and the Potency [5] was 20.9 µM (active). For the same compound, the Potency [9] was 20.9 µM (active).
In the case of `O=C1c2c(O)ccc(O)c2C(=O)c2c(NCCNCCO)ccc(NCCNCCO)c21`, the Potency [1] is reported as 13.2 µM (active), the Potency [2] is reported as 0.0469 µM (active) and the Potency [6] is reported as 0.105 µM (active). For the same compound, the Potency [3] was 5.9 µM (active), the Potency [10] was 0.935 µM (active) and the Potency [7] was 2.35 µM (active). The Potency [8] was 2.96 µM (active), the Potency [4] was 1.05 µM (active) and the Potency [5] was 1.32 µM (active).
For `CC(CCc1ccc(O)cc1)NCCc1ccc(O)c(O)c1` (stereo unspecified), the Potency [1] was 18.7 µM (active), the Potency [2] was 10.5 µM (active) and the Potency [6] was 18.7 µM (active). For the same compound, the Potency [3] was 20.9 µM (active), the Potency [7] was 18.7 µM (active) and the Potency [8] was 9.35 µM (active). The Potency [4] was 16.6 µM (active) and the Potency [5] was 20.9 µM (active).
For `Cc1cn([C@H]2C=C[C@@H](CO)O2)c(=O)[nH]c1=O`, the Potency [1] was “inactive”, the Potency [3] was “inactive” and the Potency [10] was “inactive”. For the same compound, the Potency [7] was “inactive”, the Potency [8] was “inactive” and the Potency [9] was “inactive”.
In the case of `CC(=O)OCC(CCn1cnc2cnc(N)nc21)COC(C)=O`, the Potency [1] is reported as “inactive”, the Potency [6] is reported as “inactive” and the Potency [3] is reported as “inactive”. The Potency [10] was “inactive”, the Potency [7] was “inactive” and the Potency [8] was “inactive”. The Potency [5] was “inactive”.
In the case of `NCCS(=O)(=O)O`, the Potency [1] is reported as “inactive”, the Potency [2] is reported as “inactive” and the Potency [6] is reported as “inactive”. The Potency [3] was “inactive”, the Potency [10] was “inactive” and the Potency [8] was “inactive”.
For `COc1ccccc1N1CCN(CC(O)COc2cccc3ccccc23)CC1` (stereo unspecified), the Potency [1] was “inactive”, the Potency [3] was “inactive” and the Potency [10] was 13.2 µM (active). The Potency [8] was “inactive” and the Potency [9] was 14.8 µM (active).
In the case of `Cc1cc(C(C)(C)C)c(O)c(C)c1CC1=NCCN1`, the Potency [1] is reported as “inactive”, the Potency [6] is reported as “inactive” and the Potency [3] is reported as “inactive”. The Potency [10] was “inactive” and the Potency [7] was “inactive”.
In the case of `CN(C)CCC=C1c2ccccc2C=Cc2ccccc21`, the Potency [1] is reported as “inactive”, the Potency [6] is reported as 18.7 µM (active) and the Potency [10] is reported as 16.6 µM (active). For the same compound, the Potency [7] was “inactive”, the Potency [8] was “inactive” and the Potency [4] was 14.8 µM (active). For the same compound, the Potency [5] was 14.8 µM (active) and the Potency [9] was 18.7 µM (active).
For `CC12CC3CC(C)(C1)CC(N)(C3)C2`, the Potency [1] was “inactive”, the Potency [2] was 18.7 µM (active) and the Potency [3] was “inactive”. The Potency [10] was “inactive” and the Potency [4] was 23.5 µM (active).
With `Cn1cnc2c1c(=O)[nH]c(=O)n2C` the Potency [1] was 23.5 µM (active), the Potency [2] was 29.6 µM (active) and the Potency [6] was 18.7 µM (active). For the same compound, the Potency [3] was 16.6 µM (active), the Potency [10] was 18.7 µM (active) and the Potency [7] was 7.43 µM (active). The Potency [8] was 16.6 µM (active), the Potency [4] was 5.9 µM (active) and the Potency [5] was 14.8 µM (active). The Potency [9] was 10.5 µM (active).
For `O=c1c(-c2ccc(O)cc2)coc2cc(O)cc(O)c12`, the Potency [1] was “inactive”.
With `O=C(CCCN1CCC(O)(c2ccc(Cl)cc2)CC1)c1ccc(F)cc1` the Potency [1] was “inactive”, the Potency [2] was 9.35 µM (active) and the Potency [6] was “inactive”. The Potency [10] was 16.6 µM (active) and the Potency [5] was 18.7 µM (active).
For `Cc1ccc(C(=O)Nc2ccc(S(=O)(=O)O)c3cc(S(=O)(=O)O)cc(S(=O)(=O)O)c23)cc1NC(=O)c1cccc(NC(=O)Nc2cccc(C(=O)Nc3cc(C(=O)Nc4ccc(S(=O)(=O)O)c5cc(S(=O)(=O)O)cc(S(=O)(=O)O)c45)ccc3C)c2)c1`, the Potency [1] was “inactive”, the Potency [6] was “inactive” and the Potency [3] was “inactive”. The Potency [7] was “inactive” and the Potency [9] was 0.833 µM (active).
In the case of `CCC1(c2ccccc2)C(=O)NCNC1=O`, the Potency [1] is reported as “inactive”, the Potency [2] is reported as 1.05 µM (active) and the Potency [6] is reported as “inactive”. For the same compound, the Potency [3] was “inactive”, the Potency [8] was “inactive” and the Potency [4] was 3.32 µM (active). The Potency [9] was 8.33 µM (active).
For `Cn1c(=O)c2c(ncn2C)n(C)c1=O`, the Potency [1] was “inactive”, the Potency [2] was “inactive” and the Potency [6] was “inactive”. For the same compound, the Potency [3] was “inactive”, the Potency [10] was “inactive” and the Potency [7] was “inactive”. The Potency [8] was “inactive”.
With `CN1CCN2c3ccccc3Cc3ccccc3C2C1` (stereo unspecified) the Potency [1] was 16.6 µM (active), the Potency [2] was 13.2 µM (active) and the Potency [4] was 18.7 µM (active). For the same compound, the Potency [5] was 23.5 µM (active).
With `O=C1Cc2cc(CCN3CCN(c4nsc5ccccc45)CC3)c(Cl)cc2N1` the Potency [1] was 20.9 µM (active), the Potency [6] was 20.9 µM (active) and the Potency [8] was 20.9 µM (active). For the same compound, the Potency [5] was 37.2 µM (active).
In the case of `CS(=O)(=O)Nc1ccc([N+](=O)[O-])cc1Oc1ccccc1`, the Potency [1] is reported as “inactive”, the Potency [2] is reported as 16.6 µM (active) and the Potency [6] is reported as 20.9 µM (active). For the same compound, the Potency [10] was 0.187 µM (active), the Potency [7] was “inactive” and the Potency [5] was 11.8 µM (active).

Reference: PubChem BioAssay (NCATS)
